Measurements taken from the supplement of paper PMC10338343.
± gives the standard deviation.

Tested on: MILI (PIWIL2) piRISC loaded with L1MC piRNA (26 nt)
Test: pre-steady-state target cleavage rate (min^-1); guide: L1MC piRNA 5'p-UAACUAAAUACUAUGCAAGCUGUAGG; MIWI and MILI are mouse PIWI proteins and EfPiwi is from a freshwater sponge; tags in brackets are library labels; higher = faster piRNA-guided slicing of the target
In short: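 A transcribed, DNA-blocked target RNA library […] was incubated at 33 °C for 0–8 or 0–960 min with 1 nM active affinity-purified piRISC carrying one synthetic guide, in HEPES–potassium acetate buffer with or without 500 nM GTSF1 partner protein. Uncleaved targets were then sequenced and normalised to depth and to weakly complementary targets. Data from three trials were pooled, with k3 capped at 0.0001 min^-1, and a burst-and-steady-state fit yielded the pre-steady-state cleavage rate.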

[1] = auxiliary factor: 500 nM mouse GTSF1
[2] = auxiliary factor: none (no GTSF1)
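Further: 1 nM active piRISC with 0.1 nM target library at 33 °C single turnover.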

| Sequence | pre-steady-state target cleavage rate [1] | pre-steady-state target cleavage rate [2] |
| --- | --- | --- |
| UCCUGGAUGAGCUUGCAAGUAUUUAGUUA | 0.0177 ± 0.0056 | 0.00379 ± 0.0026 |
| UCCUCCUACAGCUACCAUAGUAUUUAGUUA | 0.2 ± 0.021 | 0.00448 ± 0.0023 |
| UCCUGGUACAGCUUCGUUAGUAUUUAGUAA | 0.165 ± 0.04 | 0.00388 ± 0.0027 |
| UCCUGGUACAGCUUCCAAAGUAUUUAGUUA | 0.138 ± 0.028 | 0.00693 ± 0.0027 |
| UCCUGGAUCAGCUUGGAUAGUUUUUAGUUA | 0.0521 ± 0.0089 | 0.00364 ± 0.0024 |
| UCCUGCUACAGCUUGCAUAGUACUUAGUUA | 0.233 ± 0.026 | 0.00719 ± 0.0026 |
| UCCUGGAUGUCGUUGCAUAGUAGUUUAGUUA | 0.0297 ± 0.0098 | 0.0066 ± 0.0025 |
| UCCUGGAUGUCGUUGCAUAGUUUUUAGUUA | 0.00524 ± 0.0046 | 0.00595 ± 0.0026 |
| UCCUGGUACAGCUUGCAUAGUUUUAAGUUA | 0.0506 ± 0.014 | 0.00428 ± 0.0033 |
| UCCUGGAUCAGCUUGCAUUGUUUUUAGUUA | 0.0121 ± 0.0054 | 0.00431 ± 0.0023 |
| UCCUGGAUGUCCAAGCAUAGUAUUUAGUUA | 0.0263 ± 0.0097 | 0.00547 ± 0.0023 |
| UCCUGGAACAGCUUCCUUAGUAUUUAGUUA | 0.214 ± 0.018 | 0.00562 ± 0.002 |
| UCCUGGAUGUCGAUGCAUAGUUAUUAGUUA | 0.00565 ± 0.0033 | 0.0042 ± 0.0022 |
| UCCUGGAUGUCCUUGCAUAGAUUUUAGUUA | 0.0121 ± 0.0046 | 0.00402 ± 0.0018 |
| UCCUGGUACAGCUUGCAUAGUAAAAAGUUA | 0.104 ± 0.024 | 0.00471 ± 0.003 |
| UCCUGGUACAGCUUGCAUAGAUAUUUAGUUA | 0.0243 ± 0.011 | 0.00568 ± 0.0026 |
| UCCUGGAUCAGGUUGCAUAGUAUUAAGUUA | 0.144 ± 0.017 | 0.00601 ± 0.0021 |
| UCCUGGAUGUCGUUGCAUAGUACUUUAGUUA | 0.0156 ± 0.0059 | 0.00645 ± 0.0028 |
| UCCUGGAUGAGCUUGCAAUGUAUUUAGUAA | 0.0194 ± 0.0045 | 0.00717 ± 0.0024 |
| UCCUGGAUGUCGACGCAUAGUAUUUAGUUA | 0.0214 ± 0.0042 | 0.00381 ± 0.0021 |
| UCCUGGAUGUGCUUGCAUAGUAUUAUAGUUA | 0.15 ± 0.025 | 0.006 ± 0.0028 |
| UCCUGGAUGAGCUUGCAAACUAUUUAGUUA | 0.00935 ± 0.0025 | 0.00292 ± 0.0024 |
| UCCUGGAACAGGUUGGAUAGUAUUUAGUUA | 0.164 ± 0.02 | 0.00851 ± 0.0024 |
| UCCUGGAUCAGCUUGCAUAGUAUUUUAGUUA | 0.23 ± 0.025 | 0.0107 ± 0.0028 |
| UCCUGGAUCAGCUUGCAUAGUUUUUUGUUA | 0.0453 ± 0.011 | 0.00417 ± 0.0027 |
| UCCUGGAUCAGCUAGCAUAGUAUAUAGUUA | 0.22 ± 0.02 | 0.00644 ± 0.0023 |
| UCCUGGAUGUCCUUGCAUUGUAAUUAGUUA | 0.014 ± 0.0069 | 0.00354 ± 0.0025 |
| UCCUGGAUCAGCAUGCAAAGUAUUUAGUUA | 0.098 ± 0.011 | 0.0074 ± 0.0018 |
| UCCUGGAUGUCCUUGCAAAGUAUAUAGUUA | 0.0544 ± 0.014 | 0.00539 ± 0.002 |
| UCCUGGAUGACCUUGCAUAGUAUAUAGUUA | 0.167 ± 0.034 | 0.00397 ± 0.0031 |
